Compound activity as filed in PubChem BioAssay.
MITF act = increases MITF-driven TRPM1 promoter luciferase signal. activation, % at 12.5 µM. AID 588334. actives 0.75% (n = 300,000). SK-MEL-5 TRPM1-promoter luciferase, 24 h; % of positive control, neutral wells = 0;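 active = mean activation of at least 80% with every replicate also reaching 80%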;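 also: 0% = neutral control wells and 100% = parthenolide positive control wells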
APOBEC3A inh = human APOBEC3A DNA deaminase inhibition. recombinant A3A, FAM/TAMRA ssDNA deamination fluorescence. actives 0.41% (n = 330,000). P31941. inhibition, % at 20 µM;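 active = at least 40% inhibition at 20 µM here, with at most 30% in a related deaminase screen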;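 also: plate controls were A3A with DMSO for no effect and wells lacking A3A enzyme for full effect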
Target sequence (P31941 whole entry, looked up): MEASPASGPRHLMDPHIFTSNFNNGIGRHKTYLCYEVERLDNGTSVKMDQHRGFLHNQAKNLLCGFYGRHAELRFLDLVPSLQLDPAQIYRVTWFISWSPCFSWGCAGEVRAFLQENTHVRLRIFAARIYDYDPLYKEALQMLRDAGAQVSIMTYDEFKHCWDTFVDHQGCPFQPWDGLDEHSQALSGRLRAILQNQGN
A3G deaminase = inhibitors of human APOBEC3G DNA deaminase | Q9HC16 | recombinant A3G, ssDNA deamination FAM/TAMRA fluorescence | inhibition, % at 20 µM | actives 0.28% (n = 330,000) | AID 493012;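 active = inhibition of at least 40% at 20 µM, with no more than 30% in the related APOBEC3A deaminase screen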;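 also: plate controls were DMSO wells with A3G for no effect and wells lacking A3G enzyme for full effect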
PHOSPHO1 block = PHOSPHO1 (human) inhibition. Q8TCT1. recombinant PHOSPHO1, absorbance phosphatase assay. inhibition, % at 13.3 µM. actives 1.1% (n = 290,000). AID 1565; in the data active = inhibition above about 60%
Target sequence (Q8TCT1 whole entry, looked up): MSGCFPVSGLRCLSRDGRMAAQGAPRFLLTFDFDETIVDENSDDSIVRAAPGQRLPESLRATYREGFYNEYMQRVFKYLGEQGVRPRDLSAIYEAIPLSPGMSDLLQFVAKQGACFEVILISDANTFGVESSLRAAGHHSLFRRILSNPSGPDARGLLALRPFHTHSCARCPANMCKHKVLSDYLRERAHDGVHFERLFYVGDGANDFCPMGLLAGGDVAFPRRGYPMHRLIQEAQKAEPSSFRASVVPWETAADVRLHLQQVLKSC
esBAF inh = inhibitors of esBAF chromatin remodeling in mouse ES cells | Bmi1-luciferase knock-in reporter, 24 h; 100% = twice the neutral-well signal | reporter increase, % at 12.5 µM | actives 2% (n = 350,000) | AID 602393; in the data active = activation above about 40%;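 also: 0% = median of the plate's neutral control wells and 100% = double that signal; a rise in the Bmi1 reporter signal indicates esBAF inhibition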
Wnt bcat act = Wnt/beta-catenin pathway activation; actives 1.2% (n = 300,000); Wnt/beta-catenin reporter cell assay, activator, plate reader; activation, % at 9.35 µM; in the data active = activation above about 30%, passing the limit was not always enough;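 also: 0% = neutral control wells and 100% = positive control wells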
Active calls of the source: *; ? = inconclusive; . = no result shown. Most compounds without a hit are left out; they make up all but 3.6% or so of the library.

SMILES | MITF act | APOBEC3A inh | A3G deaminase | PHOSPHO1 block | esBAF inh | Wnt bcat act
Cc1nn(CCOc2ccccc2)c(=O)n1-c1c(F)cccc1F | . | -1 | -5 | 18 | ? | 60*
COc1ccc(N2CCN(c3cnc4ccccc4n3)CC2)cc1 | 97* | -2 | 5 | 37 | 53* | 10
O=C(COc1ncnc2cc(Cl)ccc12)c1ccccc1 | 31 | -4 | -8 | 27 | 71* | -1
COc1ccccc1CNC(=O)C[C@H]1C[C@@H]2c3cc(NC(=O)CN(C)C)ccc3O[C@@H]2[C@@H](CO)O1 | . | . | . | . | 1 | .
CCSc1nc2ccc(OC)cc2cc1C#N | 77 | 1 | 0 | 9 | 21 | .
CCOc1c(Cl)cc(C2NC(=O)NC(C)=C2C(=O)NCc2ccccc2)cc1OC (stereo not given) | 31 | -1 | -6 | -7 | 50* | .
CN(C)C(=O)C[C@H]1CC[C@@H]2[C@H](COC[C@@H](O)CN2S(=O)(=O)c2ccccc2)O1 | . | . | . | . | -4 | .
O=C(C1COc2ccccc2O1)N1CCc2ccccc2C1 (stereo not given) | . | 2 | -4 | 2 | 47* | .
CN(Cc1ccccc1)C(=O)c1cc(-c2ccc(Br)cc2)on1 | 72 | 0 | -4 | -23 | 38 | 4
N#Cc1ccccc1OCC(=O)Nc1ccc2c(c1)OCCCO2 | . | 5 | 5 | 12 | 74* | 11
CC(O)(c1cccnc1)c1nc(-c2ccc3ccccc3c2)cs1 (stereo not given) | . | . | . | . | 57* | -3
COc1ccc(OC)c(Nc2nc(-c3sc(NC(=O)C(C)(C)C)nc3C)cs2)c1 | -16 | 6 | -9 | 57 | 0 | -10
c1ccc(-c2ccc(OCCCn3cncn3)cc2)cc1 | 43 | -4 | -6 | -10 | 51* | 35*
Nc1[nH]n(-c2ccccc2)c(=O)c1N=Nc1ccccc1 | 75 | 1 | -6 | 16 | 54* | 55*
CCC1CCc2sc(C(=O)NNC(=S)NCC3CCCO3)cc2C1 (stereo not given) | 9 | 3 | -4 | . | 6 | 0
Cc1ccc(CSCc2nc3ccccc3[nH]2)cc1 | 4 | . | . | 4 | . | 0
CCCOc1ccc2c3c(c(=O)oc2c1)CCCC3 | 32 | -6 | -6 | -4 | 48* | .
CCOc1ccc(NC(=O)c2ccc3nccnc3c2)cc1 | 89* | 3 | 2 | 10 | . | .
CCOC(=O)c1cc(-c2ccccc2)nn1Cc1cc(C)no1 | 87* | -4 | -9 | . | 36 | 12
S=c1[nH]nc(-c2ccco2)n1/N=C/c1ccc(Cl)cc1 | -7 | . | . | -7 | . | -1
COc1ccc(C(=O)CSc2nccn2C)cc1 | 79 | 2 | -4 | 6 | 42* | 17
Cn1c(-c2ccc(F)cc2)cnc1SCC(=O)N1CCCCC1 | . | 5 | 4 | 26 | -9 | 35*
COC(=O)c1ccc(NC(=O)C2C3C=CC(C3)C2C(=O)O)cc1 (stereo not given) | -7 | -5 | -7 | 31 | 4 | -1
C[C@@H]1CN([C@@H](C)CO)C(=O)Cc2cc(NS(=O)(=O)c3cn(C)cn3)ccc2O[C@H]1CN(C)S(=O)(=O)c1ccc(Cl)cc1 | . | . | . | . | 2 | .
Cc1csc(SCC(=O)Nc2nc3ccccc3s2)n1 | . | -2 | -9 | 2 | 47* | -2
SMILES | MITF act | APOBEC3A inh | A3G deaminase | PHOSPHO1 block | esBAF inh | Wnt bcat act
COc1cc(CNc2ccc3[nH]c(=O)[nH]c3c2)ccc1OCc1ccccc1Cl | 65 | -5 | -6 | 1 | 13 | 2
N#C/C(=C(/O)CN1CCN(c2ccccc2F)CC1)c1nc(-c2ccc(Cl)cc2)cs1 | -9 | -5 | -2 | 24 | -1 | -2
Nc1ccc(C#Cc2ccccc2)cc1 | -15 | 3 | 4 | -16 | 11 | .
C[C@H]1CCCCO[C@@H](CN(C)S(=O)(=O)c2cn(C)cn2)[C@@H](C)CN([C@@H](C)CO)C(=O)c2cc(NS(=O)(=O)c3cn(C)cn3)ccc2O1 | . | . | . | . | -1 | .
CCOc1ccccc1NC(=O)c1cccc(NC(=O)C(C)C)c1 | 1 | 0 | -4 | 61* | . | 0
Cc1noc(C)c1NC(=O)N(C)C[C@@H]1OCCCC[C@H](C)Oc2ccc(NS(=O)(=O)c3cccs3)cc2C(=O)N([C@@H](C)CO)C[C@@H]1C | . | . | . | . | -3 | .
CCNC(=O)[C@H]1[C@H](CO)[C@H]2Cn3c(ccc(-c4ccccc4F)c3=O)[C@H]2N1C(=O)CC | . | . | . | . | 7 | .
COc1ccc(-c2coc3c(C(=O)NCc4ccccc4)cccc23)c(C)c1 | . | . | . | . | 10 | -2
